High-throughput results: PubChem BioAssay, National Center for Advancing Translational Sciences (NCATS)
TDP43 rescue: inhibitors of TDP-43 toxicity in yeast; Potency, µM (highest dose often 46.1 µM), without a hit: at the top dose growth rescue (activation), usual class: activators; AID 652104; TDP-43 expressing yeast growth rescue, BacTiter-Glo, 24 h; actives 1.8% (n = 410,000); further: potency means the concentration at half of the fitted maximal effect; % of control where 0% means no effect; nearly all actives have a fitted effect of over 50% in size
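Galactose-induced TDP-43 yeast, OD600=0.02, compound pinned; 24 hr, 30 deg C; BacTiter-Glo luminescence for growth. Inhibitors of TDP-43 toxicity read as activators.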
Abeta rescue: restores growth of yeast expressing A-beta42 peptide. Potency, µM (highest dose often 46.1 µM), hits mostly activators. yeast expressing A-beta42, growth rescue, OD600, 48 h; response scale: 0% DMSO, 100% iron-clioquinol control. actives 0.063% (n = 410,000); further: potency means the concentration at half of the fitted maximal effect; nearly all actives have a fitted effect of over 55% in size
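Yeast growth medium received pinned compounds, then yeast cells expressing toxic A-beta were added; plates incubated at 30 C for 48 hr. Growth read as absorbance at 600 nm, normalized to DMSO and equimolar FeCl3 plus clioquinol controls.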
mIDH1 inhibitor: inhibitors of human mutant IDH1 R132H. IDH1-R132H enzyme, NADPH consumption, diaphorase/resazurin fluorescence. Potency, µM (series often up to 76.6 µM), for inactives: at the top dose activity change, negative = inhibition, hits mostly inhibitors. actives 0.093% (n = 390,000); further: potency means the concentration at half of the fitted maximal effect; on the % scale 0 is the no-effect control and ±100 the full control effect; nearly all actives have a fitted effect of over 65% in size
Target sequence (O75874 whole entry R132H, stated change not applied): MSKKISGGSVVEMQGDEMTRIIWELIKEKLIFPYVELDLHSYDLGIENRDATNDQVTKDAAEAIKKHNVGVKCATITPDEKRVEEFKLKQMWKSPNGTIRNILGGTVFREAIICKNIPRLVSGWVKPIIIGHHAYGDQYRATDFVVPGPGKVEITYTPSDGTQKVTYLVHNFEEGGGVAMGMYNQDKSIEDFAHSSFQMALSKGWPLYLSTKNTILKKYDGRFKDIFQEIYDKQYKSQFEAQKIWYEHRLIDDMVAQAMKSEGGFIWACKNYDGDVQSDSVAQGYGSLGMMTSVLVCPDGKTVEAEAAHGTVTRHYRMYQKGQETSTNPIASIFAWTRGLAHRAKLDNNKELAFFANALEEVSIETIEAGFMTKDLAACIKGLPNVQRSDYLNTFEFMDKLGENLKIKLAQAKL
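IDH1-R132H (0.5 ug/mL dispensed) in pH 7.5 Tris buffer was preincubated 30 min with compound, then given a substrate mix of 0.016 mM NADPH and 2 mM alpha-KG for 80 min at room temperature; remaining NADPH was read by diaphorase/resazurin fluorescence.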
FUS yeast rescue: suppressors of FUS proteinopathy in yeast; S. cerevisiae FUS-expressing, growth rescue, OD600, 24 h; Potency, µM (doses to about 76.6 µM), usual class: activators; actives 0.24% (n = 390,000); AID 1347120;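 further: potency means the concentration at half of the fitted maximal effect; plate controls were DMSO vehicle for no effect and reference control for full effect; nearly all actives have a fitted effect of over 55% in size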
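Restored growth of FUS-toxic S. cerevisiae, read as 600 nm absorbance after 24 h at 30C in galactose medium (starting OD 0.005). Controls CP55940 and DMSO.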
aSyn rescue: inhibitors of alpha-synuclein toxicity in yeast. Potency, µM (series often up to 46.1 µM), without a hit: top-dose growth rescue (activation), usual class: activators. AID 652106. Yeast expressing alpha-synuclein, growth rescue, BacTiter-Glo, 24 h. actives 0.14% (n = 370,000); further: potency means the concentration at half of the fitted maximal effect; % of control where 0% means no effect; nearly all actives have a fitted effect of over 65% in size
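Rescue of yeast growth: cells expressing toxic alpha-synuclein, induced in galactose at OD600 0.02, incubated with compound 24 h at 30 C. ATP luminescence quantified growth; inhibitors of toxicity appear as activators.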
LDHA inh: inhibitors of human lactate dehydrogenase A. activity change, % (values are at about 110 or 230 µM). AID 1347041. actives 0.15% (n = 480,000). purified LDHA, NADH/diaphorase-resazurin fluorescence; active compounds read low. P00338; in the data active means activity change below about -30%; inconclusive means mostly about -25% to -30%;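 further: plate controls were DMSO wells for no effect and wells without enzyme for full effect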
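Human LDH5 (2 nM) was incubated with 0.06 mM NADH and 0.2 mM pyruvate for 5 min at room temperature in Tris pH 7.4. Remaining NADH was coupled through diaphorase/resazurin, and resorufin fluorescence was read at 0 and 20 min.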
Active calls of the source: *. Shown are actives, neighbours in structure and some others; about 2% of the full set was active somewhere. Unless noted, the call rests on the fitted dose curve; in most records, active means well fitted curve in the direction sought with a large enough effect; inconclusive means small, poorly fitted or top-dose-only effect, or another doubt; inactive means no such curve, though single readings can be large; an effect the other way counts as inactive or inconclusive.

Cn1nnnc1-c1cccc(NS(=O)(=O)c2ccccc2)c1 was read as LDHA inh 7.
`COc1ccc(Br)cc1C(=O)Nc1cccc(NC(=O)c2ccco2)c1` gave TDP43 rescue 8.9µM*, Abeta rescue inactive, mIDH1 inhibitor 0%, aSyn rescue 0% and LDHA inh -8.
CC(C)(C)c1ccc(OCC(O)CNS(=O)(=O)c2ccc(Br)cc2)cc1 (configuration not stated) was read as LDHA inh -2.
For COc1ccc(-c2nc(NCCN(C)C3CCCCC3)c3ccccc3n2)cc1 the results were LDHA inh -4.
For O=C1CCCC2=C1C(c1ccc(F)cc1F)Nc1nonc1N2 (configuration not stated) the results were LDHA inh -33*.
Screening O=C(Oc1cccc2cccnc12)c1ccco1 returned TDP43 rescue -79%, Abeta rescue inactive, mIDH1 inhibitor 7%, FUS yeast rescue inactive, aSyn rescue -1% and LDHA inh 2.
`Cc1c(C)n(C)c2ccc(C(=O)N3CCN(c4ccccc4)CC3)cc12` gave TDP43 rescue 16µM*, Abeta rescue inactive, mIDH1 inhibitor -3%, FUS yeast rescue inactive, aSyn rescue 7% and LDHA inh 1.
For Cn1ccc(NC(=O)Nc2ccc(Cl)cc2Cl)n1 the results were TDP43 rescue 14µM*, Abeta rescue inactive, mIDH1 inhibitor 5%, FUS yeast rescue inactive, aSyn rescue -1% and LDHA inh -6.
For O=c1[nH][nH]c2c1C(c1ccc(F)cc1)OC(CCc1ccccc1)C2 (configuration not stated) the results were TDP43 rescue 20µM*, Abeta rescue inactive, FUS yeast rescue inactive, aSyn rescue 14% and LDHA inh 3.
For O=C(Nc1ccc(F)cc1)c1ccc(Cn2nc(N3CCN(c4ccccc4)CC3)ccc2=O)o1 the results were TDP43 rescue 22µM*, Abeta rescue inactive, mIDH1 inhibitor 8%, FUS yeast rescue inconclusive and LDHA inh 3.
CSC1=N/C(=C\c2ccc(-c3ccc(Cl)cc3)o2)C(=O)S1 was read as LDHA inh 2.
Screening O=C(CSc1nccn1Cc1ccc2c(c1)OCO2)Nc1nc2ccccc2s1 returned LDHA inh 9.
`Cc1[nH][nH]c(=O)c1C(c1cccc(OCc2ccc(Cl)cc2)c1)c1c(C)[nH][nH]c1=O` gave LDHA inh 30.
For Cc1ccc(Cn2ccnc2SCC(=O)Nc2nc3ccccc3s2)cc1 the results were TDP43 rescue 22µM*, Abeta rescue inactive, mIDH1 inhibitor -18%, FUS yeast rescue inconclusive and LDHA inh -9.
COCCN1C(=O)C(=O)/C(=C(/O)c2ccc(S(=O)(=O)N3CCOCC3)cc2)C1c1cccc(OC)c1 (configuration not stated) was read as TDP43 rescue -8%, Abeta rescue inactive, mIDH1 inhibitor 23%, FUS yeast rescue 5µM*, aSyn rescue -7% and LDHA inh -3.
Cc1cc(Br)c2c(c1)[C@](O)(c1cn(C)c3ccccc13)C(=O)N2C was read as TDP43 rescue 22µM*, Abeta rescue inconclusive, FUS yeast rescue inactive, aSyn rescue 0% and LDHA inh 1.
`S=c1[nH]c(-c2ccccc2)cn1-c1ccccc1` gave TDP43 rescue 13µM*, Abeta rescue 13µM*, mIDH1 inhibitor -2%, FUS yeast rescue inactive, aSyn rescue 0% and LDHA inh -16.
Screening O=CNC1CCCc2c1[nH]c1ccc(Cl)cc21 (configuration not stated) returned TDP43 rescue 14µM*, Abeta rescue inactive, mIDH1 inhibitor -6%, aSyn rescue 16% and LDHA inh 1.
Screening CC[N+](CC)(CC)CCOc1cccc(OCC[N+](CC)(CC)CC)c1OCC[N+](CC)(CC)CC returned TDP43 rescue 0%, Abeta rescue inactive, mIDH1 inhibitor -12%, FUS yeast rescue inactive, aSyn rescue 9% and LDHA inh -19.
`O=C(CCn1c(=O)c2cccn2c2cccnc21)N1CCN(c2ccc(F)cc2)CC1` gave TDP43 rescue 13µM*, Abeta rescue inactive, mIDH1 inhibitor 13%, FUS yeast rescue inactive and LDHA inh -4.
`COc1cc(C(=O)O)cc(OC)c1OCc1cc(C(=O)O)oc1C` gave TDP43 rescue -2%, Abeta rescue inactive, mIDH1 inhibitor 1%, FUS yeast rescue inactive, aSyn rescue -4% and LDHA inh 4.
`Cc1ccc(SC(=O)c2ccc(Cl)cc2Cl)cc1` gave LDHA inh 8.
O=C(NC(=S)NCCc1ccccc1)c1ccccc1F was read as TDP43 rescue 11µM*, Abeta rescue inactive, mIDH1 inhibitor -2%, FUS yeast rescue inactive, aSyn rescue -10% and LDHA inh -3.
Cc1ccnc2ccccc12 was read as aSyn rescue -2% and LDHA inh 2.
For S=C(NCCSCc1ccccc1Cl)Nc1ccccc1 the results were TDP43 rescue 13µM*, Abeta rescue inactive, mIDH1 inhibitor 7%, FUS yeast rescue inactive, aSyn rescue 17% and LDHA inh -4.
Screening C#CCOCCOCCOCCNc1nc(N2CCN(C(=O)CCCCCCCCCCNC(=O)Cn3cc(C[C@@H](C)O)nn3)CC2)nc(N2CCN(C(=O)CCCCCCCCCCNC(=O)[C@H](CCCN=C(N)N)n3cc(C[C@@H](C)CC)nn3)CC2)n1 returned TDP43 rescue -10%, Abeta rescue inactive, mIDH1 inhibitor 14%, FUS yeast rescue 11µM*, aSyn rescue -58% and LDHA inh 2.
For CC(C)N(Cc1ccccc1)C(=O)c1cc2ccc3cccnc3c2[nH]1 the results were TDP43 rescue 22µM*, Abeta rescue inactive, mIDH1 inhibitor 2%, FUS yeast rescue inactive and LDHA inh 5.
